Compound activity (PubChem BioAssay)
The list is not random: actives were taken first. Their share in the collection is about 3.6%.
Sfp PPTase inh – blocks B. subtilis Sfp PPTase activity; Biochemical Sfp PPTase activity, qHTS; 3.5% of 310,000 active; Potency, µM, inactives show largest response in the series, negative = inhibition, usual class: inhibitors; Q9F4F7;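 note: the enzyme is Sfp with the accession as filed and its product quenches rhodamine fluorescence; 0% = enzyme reaction without inhibitor and -100% = no enzyme wells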
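Fluorescence-quenching assay with 15 nM Sfp, 5 uM rhodamine-CoA and 12.5 uM BHQ-2-labelled ybbR peptide in pH 7.6 Hepes/MgCl2 buffer. Enzyme was pre-incubated with compound for 15 min at room temperature. Rate was taken from the 30-min fluorescence change (525/598 nm).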
NPSR antagonist – neuropeptide S receptor (human) antagonism, cAMP; AID 1461; Q6W5P4; Potency, µM (highest dose often 38.3 µM), without a hit: at the top dose activity change, negative = inhibition, most hits filed as inhibitors; 1% of 220,000 active; CHO-NPSR cells, cAMP TR-FRET, antagonist mode; note: % is set by controls: 0 for no effect and ±100 for the full control effect; nearly all actives have a fitted effect of over 50% in size
GCN5L2 inh – blocks human GCN5L2 histone acetyltransferase. 0.21% of 390,000 active. Potency, µM (titrated, usually from 58.9 µM), inactives show at the highest dose activity change, negative = inhibition, usual class: inhibitors. GCN5L2 HAT assay, ThioGlo1 CoA-SH fluorescence. Q92830; note: % is set by controls: 0 for no effect and ±100 for the full control effect
Target sequence (Q92830 whole entry, looked up): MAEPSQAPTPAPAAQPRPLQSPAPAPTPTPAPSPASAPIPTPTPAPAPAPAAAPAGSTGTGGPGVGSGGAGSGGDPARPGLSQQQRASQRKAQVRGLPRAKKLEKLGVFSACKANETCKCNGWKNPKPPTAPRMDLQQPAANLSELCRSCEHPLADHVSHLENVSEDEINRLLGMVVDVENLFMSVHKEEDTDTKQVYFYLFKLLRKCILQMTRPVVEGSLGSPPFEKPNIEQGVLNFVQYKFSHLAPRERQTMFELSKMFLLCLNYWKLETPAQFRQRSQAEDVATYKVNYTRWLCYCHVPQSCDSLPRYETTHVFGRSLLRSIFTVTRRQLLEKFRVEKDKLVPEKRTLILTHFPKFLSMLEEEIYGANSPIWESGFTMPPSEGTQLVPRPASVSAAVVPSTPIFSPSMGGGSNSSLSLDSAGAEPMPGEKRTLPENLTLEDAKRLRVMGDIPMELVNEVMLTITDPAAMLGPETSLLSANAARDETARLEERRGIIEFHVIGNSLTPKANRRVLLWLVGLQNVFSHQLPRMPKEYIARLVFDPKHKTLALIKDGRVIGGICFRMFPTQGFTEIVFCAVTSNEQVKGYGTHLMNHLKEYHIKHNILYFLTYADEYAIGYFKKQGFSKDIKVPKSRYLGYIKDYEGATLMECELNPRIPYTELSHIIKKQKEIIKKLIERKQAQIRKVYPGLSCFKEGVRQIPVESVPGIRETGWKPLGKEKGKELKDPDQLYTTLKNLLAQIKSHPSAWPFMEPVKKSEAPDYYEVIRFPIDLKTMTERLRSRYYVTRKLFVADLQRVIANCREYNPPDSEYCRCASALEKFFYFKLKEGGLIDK
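qHTS, 1536-well. 20nM enzyme, pH 7.5 HEPES/EDTA/Tween-20 buffer; 15 min compound preinc., RT. Start: 75uM H3(1-25), 70uM AcCoA, 50uM ThioGlo1. Read Ex340/Em540 at t=0 (autofluorescence flag) and t=20 min.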
Epigenetic reg – epigenetic control regulation, reporter derepression; 0.2% of 280,000 active; AID 1865; murine LDR cells, GFP reporter derepression, 30 h; Potency, µM (top dose mostly 53.9 µM), without a hit: at the highest dose GFP activation, most hits filed as activators; note: % of control where 0% means no effect; nearly all actives have a fitted effect of over 60% in size
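Reporter derepression read as number of fluorescent GFP-positive objects, 20-120 um in size, counted by laser-scanning cytometer. Mouse LDR line with an epigenetically silenced CMV-GFP locus; compound incubation 30 h, 37 C.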
IMPase Li cell – cell-permeable IMPase inhibitors with lithium potentiation; 0.35% of 210,000 active; CHO-M1 cells, IP1 TR-FRET (IP-One), carbachol + lithium; Potency, µM (titrated, usually from 59.4 µM), for the others: at the highest dose activity, negative = IMPase inhibition, hits mostly inhibitors;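 note: IP1 builds up when IMPase is blocked and the TR-FRET signal falls; plate controls were basal vehicle for no effect and high inhibitor control for full effect; nearly all actives have a fitted effect of over 50% in size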
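Test compounds were applied to CHO-M1 cells previously cultured for 16–30 h at 2000 per well. A small lithium amount accompanied them; after 30 min at 37C, IP1 was quantified by TR-FRET.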
KDM4E inh – JMJD2E (human) inhibition; B2RXH2; JMJD2E catalytic domain, FDH-coupled NADH fluorescence (FDH is formaldehyde dehydrogenase); Potency, µM (highest dose often 57.1 µM), for inactives: at the top dose activity change, negative = inhibition, most hits filed as inhibitors; 1.6% of 230,000 active; active = well fitted inhibition curve with a large enough effect, not every such curve was filed as active; inconclusive = small, poorly fitted or top-dose-only effect, or another doubt; inactive = no such curve, though single readings can be large or run the other way;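 note: 0% = wells with enzyme and -100% = buffer wells without enzyme; nearly all actives have a fitted effect of over 50% in size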
The depositor's hits bear a star; u = inconclusive; x = no result given; [ ] = another dose, or the depositor's remark. Unless noted, calls come from the whole dose curve; as a rule, active = well fitted curve in the direction sought with a large enough effect; inconclusive = small, poorly fitted or top-dose-only effect, or another doubt; inactive = no such curve, though single readings can be large; an effect the other way counts as inactive or inconclusive. Potency is the fitted concentration of half-maximal effect.

SMILES | Sfp PPTase inh | NPSR antagonist | GCN5L2 inh | Epigenetic reg | IMPase Li cell | KDM4E inh
Cc1ccc2occ(C3NC(C(=O)O)CS3)c(=O)c2c1 (stereo unspecified) | 14µM* | 5% | -2% | -1% | -6% | u
COc1ccccc1NS(=O)(=O)c1cc(NC(=O)c2ccncc2)ccc1N1CCOCC1 | 79µM* | -3% | -9% | -1% | 9% | u
COc1cccc(NC(=O)CSc2ccc(-c3ccco3)nn2)c1 | 50µM* | x | -21% | x | x | x
COc1cc(C(CC(=O)Nc2ccc(Br)cn2)N2Cc3ccccc3C2=O)cc(OC)c1OC (stereo unspecified) | x | x | -7% | 3% | x | x
CCOC(=O)c1c(C)[nH]c(C)c1S(=O)(=O)NCC(=O)Nc1cccc(SC)c1 | x | x | 0% | 2% | x | x
O=C1OCCN1C(=O)[C@H]1[C@H](c2ccccc2)C(c2cccc(Cl)c2)=NN1c1ccc(Br)cc1 | 18% | x | 22µM* | -6%[40.7 µM] | -7% | x
Cc1ccc2c(c1)N[C@H](c1ccc(C(=O)O)cc1)c1cccn1-2 | x | x | x | x | -20% | x
O=C(NC1CC(=O)N(c2ccccc2)C1)c1cc2ccccc2o1 (stereo unspecified) | x | x | 8% | 3% | x | x
S=c1[nH]nc(-c2ccncc2)n1Cc1ccco1 | 14µM* | -3%[46.1 µM] | -4% | -3% | -8%[38.3 µM] | -7%
Cc1cc2cc(CN(CCCN3CCOCC3)C(=O)NC3CCCCC3)c(=O)[nH]c2cc1C | 45µM* | u | -24% | -1% | 31%[38.3 µM] | u
Fc1ccc(CSc2nc3ncc(Br)cc3[nH]2)cc1 | 3% | u | -9% | -4% | 14µM* | 2%
Nc1nonc1NC(=O)NN=C1CCCCC1 | 35µM* | 20% | 1% | -3% | -3% | -5%
Cc1cc(C)cc(NC(=O)CSc2nc3ccccc3nc2N2CCCC2)c1 | -4% | x | u | x | x | x
CC(C)CSc1nc2c(c(=O)[nH]c(=O)n2C)n1CC(O)COc1cccc2ccccc12 (stereo unspecified) | 28µM* | u | -2% | 1% | -7%[38.3 µM] | 4%
NC(=O)[C@H]1O[C@@H](O)[C@H](O)[C@@H](O)[C@@H]1O | 5% | x | 0% | x | x | x
CO[C@@H]1COC(=O)[C@H](C)NC(=O)[C@@H](C)COC(=O)CCC[C@H]1C | 12% | x | x | 1%[10.1 µM] | x | x
Cc1ccc(CCNC(=O)Cn2ncc3c([nH]c4ccc(C)cc43)c2=O)cc1 | x | x | 4% | -1% | x | x
CCCCc1cc2c(cn1)=C(OC(=O)c1cccs1)C(C)(OC(=O)CC)C(=O)C=2 (stereo unspecified) | -2% | x | x | x | -1% | -2%[11.4 µM]
CC(C)(C)c1ccc(C(=O)CC(Sc2ccc(Cl)cc2)C(=O)O)cc1 (stereo unspecified) | 20µM* | u | -11% | u | 15% | 2%
CC1CCN(CCCCOc2ccccc2F)CC1 | -6% | x | -5% | x | x | x
COc1ccccc1C(=O)Nc1cc2c(cc1N1CCOCC1)n(C)c(=O)n2C | x | x | 1% | 3% | x | x
COc1cc(C2CC(=O)N(c3ccc(C)c(Cl)c3)C3=C2C(=O)OC3)cc(OC)c1OC (stereo unspecified) | x | x | 0% | 0% | x | x
CC1=NOC(=O)/C1=C\c1ccc(-c2ccc(Br)cc2)o1 | 45µM* | -45% | u | u | -13% | u
Cc1ccsc1C1NC(=O)c2ccccc2N1 (stereo unspecified) | 5% | -5%[46.1 µM] | -3% | 2% | -6% | 28µM*
C[C@H]([C@@H](N)C(=O)N[C@@H](C(=O)O)[C@@H]1O[C@H](n2ccc(=O)[nH]c2=O)[C@@H](O)[C@H]1O)[C@@H](O)c1ccc(O)cn1 | 56µM* | -45% | -7% | -2% | 0% | 9%
OCc1ccccc1N=c1ssnc1Cl | 8.9µM* | -6%[46.1 µM] | -27% | 0% | 3%[38.3 µM] | -11%
COc1cccc(-c2n[nH]c(=S)n2Cc2ccco2)c1 | 32µM* | 13% | 6% | -1% | x | -8%
C[C@@]12CC[C@@H]3[C@H](CCC4=CC(=O)CC[C@]43C)[C@@H]1CC[C@@H]2C(=O)Cn1cnc2c(=S)nc[nH]c21 | x | x | x | x | 4% | x
